Hits are enriched below; roughly 11% of the tested compounds scored in any of these assays.
AMA1 RON2 block: disrupts binding of P. falciparum AMA1 to RON2; 360,000 compounds, 0.2% hits; Potency, µM (top dose mostly 58.2 µM), for inactives: at the highest dose activity change, negative = inhibition, actives largely listed as inhibitors; AlphaScreen AMA1-biotinylated RON2 peptide binding;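 note: 0% = vehicle wells and -100% = peptide control; nearly all actives have a fitted effect of over 45% in size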
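AMA1 (3D7) with his tag at 25 nM final met compounds first, then biotinylated RON2 peptide at 25 nM; detection used donor plus acceptor beads, 10 µg/mL apiece, read by AlphaScreen after 30 min at room temperature.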
Pf growth 48h: inhibits P. falciparum growth in the first generation, 48 h | Potency, µM (series often up to 28.7 µM), inactives show top-dose activity change, negative = inhibition, usual class: inhibitors | AID 504832 | P. falciparum luciferase growth in erythrocytes, 48 h | 310,000 compounds, 5.9% hits
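Luciferase-expressing parasites in RBCs, 2% Hct / 0.1% parasitemia final; RPMI 1640 + 0.5% Albumax; 37 C, 5% CO2, one generation; luminescence read-out, lower signal = inhibition.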
HCV inhibitor: inhibitors of hepatitis C virus infection. Huh7.5.1 HCVcc-Cre infection, luciferase reporter, 44 h. Potency, µM (doses to about 41.8 µM), without a hit: top-dose activity change, negative = inhibition, actives largely listed as inhibitors. 340,000 compounds, 3.4% hits. AID 651820
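A cell-based infection assay in which seeded cells (1,000 per well) receive test compound after 4 h, are inoculated with HCVcc-Cre at approximately 0.5 moi, and are incubated 44 h before luminescence detection.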
Pf growth 96h: P. falciparum growth inhibition at 96 hour, primary screen for plastid delayed-death inhibitors; P. falciparum luciferase reporter growth, 96 h; Potency, µM (highest dose often 28.7 µM), for inactives: at the highest dose activity change, negative = inhibition, usual class: inhibitors; 320,000 compounds, 6.9% hits; AID 504834
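Infected RBCs, 2% Hct / 0.05% parasitemia final; luciferase-reporter P. falciparum; cpd 96 h, 37 C, 5% CO2; luciferase detection reagent; luminescence.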
AmpC no deterg: AmpC beta-lactamase inhibition without detergent | AmpC nitrocefin hydrolysis, absorbance 480 nm, 0.0001% Triton | AID 485341 | 330,000 compounds, 0.52% hits | Potency, µM (top dose mostly 57.1 µM), for the others: at the highest dose activity change, negative = inhibition, most hits filed as inhibitors;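 note: plate controls were no compound for no effect and no enzyme for full effect; nearly all actives have a fitted effect of over 20% in size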
Target sequence (P00811 whole entry, looked up): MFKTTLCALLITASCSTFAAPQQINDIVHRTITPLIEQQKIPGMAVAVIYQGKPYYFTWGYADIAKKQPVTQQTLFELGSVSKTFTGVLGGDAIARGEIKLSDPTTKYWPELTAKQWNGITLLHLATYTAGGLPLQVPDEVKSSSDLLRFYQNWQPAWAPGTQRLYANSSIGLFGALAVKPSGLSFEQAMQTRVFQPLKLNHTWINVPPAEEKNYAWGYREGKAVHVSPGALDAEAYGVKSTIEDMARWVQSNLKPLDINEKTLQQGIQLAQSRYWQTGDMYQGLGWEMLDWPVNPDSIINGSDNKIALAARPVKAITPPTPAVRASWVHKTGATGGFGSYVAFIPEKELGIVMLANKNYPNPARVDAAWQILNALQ
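20 mM phosphate pH 7.0 + 0.01% (detergent screen) or 0.0001% Triton X-100; 5.3 nM AmpC reagent; cpd preinc 15 min RT; nitrocefin (800 uM stock) to start; A480 q20 s × 4 min; Activity was normalised to no-enzyme and no-compound control wells.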
AmpC inh detg: AmpC beta-lactamase inhibition with detergent present. P00811. AmpC hydrolysis of nitrocefin, absorbance 480 nm, 0.01% Triton. Potency, µM (doses to about 114 µM), inactives show top-dose activity change, negative = inhibition, usual class: inhibitors. 370,000 compounds, 0.041% hits. AID 485294;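 note: 0% = no-compound wells and -100% = no-enzyme wells; nearly all actives have a fitted effect of over 25% in size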
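AmpC (5.3 nM in the dispensed reagent) in 20 mM phosphate pH 7.0 with 0.01% (detergent screen) or 0.0001% Triton X-100 was preincubated with compounds for 15 min at room temperature. Nitrocefin was then added from an 800 uM solution, and hydrolysis was followed at 480 nm.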
* hit, by the source's call; ? = inconclusive; . = not tested or not shown; [ ] = remark or other dose. Calls come from the whole dose curve; as a rule, active = well fitted curve in the direction sought with a large enough effect; inconclusive = small, poorly fitted or top-dose-only effect, or another doubt; inactive = no such curve, though single readings can be large; an effect the other way counts as inactive or inconclusive. Unless noted, % is set by controls: 0 for no effect and ±100 for the full control effect; potency is the fitted concentration of half-maximal effect.

SMILES	AMA1 RON2 block	Pf growth 48h	HCV inhibitor	Pf growth 96h	AmpC no deterg	AmpC inh detg
Clc1ccc(OCc2nn3c(C4CCCCC4)nnc3s2)c(Cl)c1	14%	43%	-16%	28%	-11%	0%
Cc1cc2c(cc1C)CSC(c1ccccc1O)SC2	-19%	-21%	?	.	-37%	?
Cc1cc(C)n2c(Nc3ccccc3C)c(-c3cccs3)nc2n1	.	.	.	.	.	7%
CCCC1=[N+](CC(=O)c2ccc(C)cc2)CCn2cccc21	10%	10µM*	-26%	?	-9%	-1%
CCOC(=O)C1(Cc2ccc(OC)cc2)CCN(S(C)(=O)=O)CC1	-14%	27%	10%	2%	62%	10%
CC(C)NCC(O)c1ccc2ccccc2c1 (stereo unspecified)	-5%	1.5µM*	-20%	4.7µM*	-10%	-14%
COC(=O)[C@@]12CCCN1[C@H](c1ccc(-c3ccc(C(C)=O)cc3)c(OC)c1)[C@H]1C(=O)N(C)C(=O)[C@H]12	-5%	13µM*	-10%	?	112%	-9%
Cc1ccc2cc3cc(C(=O)NC4CC4)oc3nc2c1	-2%	-5%	-10%	?	-18%	8%
COc1ccc(OC)c(CN2CCC(CO)(CCOc3ccccc3)CC2)c1	1%	13µM*	0%	-7%	-5%	4%
NC(=NCCCCCCN=C(N)/N=C(\N)Nc1ccc(Cl)cc1)/N=C(\N)Nc1ccc(Cl)cc1	25%	0.33µM*	?	?	17%	?
O=C(Cn1cnc2c(nnn2Cc2ccccc2)c1=O)N1CCCc2ccccc21	-8%	?	17%	12µM*	-14%	?
CCOC(=O)c1c(C)nc(C)c(C(=O)OCC)c1-c1ccc(Br)cc1	-9%	-23%	-23%	13µM*	115%	-10%
O=C(Cc1csc(N2CCOCC2)n1)N/N=C/c1ccc(Cl)cc1Cl	-4%	.	11µM*	?	34%	-9%
O=c1[nH]c(SCCOc2cccc3ccccc23)nc2ccccc12	-12%	-10%	5%	2.1µM*	-27%	3%
CC1CCc2nc3ncn(Cc4ccccc4F)c(=O)c3cc2C1 (stereo unspecified)	.	.	.	.	.	-1%
CN(C)c1cccc(C(=O)NNC(=O)NC2CCCCC2)c1	0%	-2%	3%	6.6µM*	5%	1%
COC(=O)[C@]1(Cc2ccccc2)N[C@H](c2ccc(-c3ccc(F)cc3)cc2)[C@@H]2C(=O)N(C)C(=O)[C@@H]21	-10%	?	11µM*	13µM*	143%	-11%
Cc1c(C)c2c(OCC(=O)N3CCC[C@H]3C(=O)O)cc3c(c2oc1=O)CCC(C)(C)O3	2%	?	14%	13µM*	5%	?
COc1ccc(CNC2CC(C)N(C)CC2C)cc1OC (stereo unspecified)	-5%	10µM*	-28%	-18%	43%	-12%
COc1ccc(-c2cc(=O)c3c(O)cc(O)cc3o2)cc1	0%	3%	13µM*	18%	-35%	-6%
C/C=C(\C)C(=O)N[C@@H](C)CN1C2=NC[C@H](C(C)C)N2C[C@H]1Cc1ccc(OC)cc1	-2%	?	-3%[8.37 µM]	32%	53%	-1%
Cc1nc2c(c(SCC(=O)Nc3ccccc3C(F)(F)F)n1)CCC2	.	.	.	.	.	8%
Cc1sc(NC(=O)c2ccco2)nc1-c1ccc2c(c1)CC(C)N2C(=O)C1CC1 (stereo unspecified)	-7%	?	5µM*	5%	48%	-17%
Cc1cc(C)cc(-n2ccnc2SCC(=O)Nc2ccc(C)c(Cl)c2)c1	.	.	.	.	.	11%
COc1ccc(N2CCN(c3oc(COc4ccccc4)nc3C#N)CC2)cc1	?	13µM*	-19%	55%	27%	0%
SMILES	AMA1 RON2 block	Pf growth 48h	HCV inhibitor	Pf growth 96h	AmpC no deterg	AmpC inh detg
C=NC(C(=O)NC1C(=O)N2C1SC(C)(C)C2C(=O)O)c1ccccc1 (stereo unspecified)	.	2%	.	15%	.	.
Cc1ccc2cccc(OCC(=O)c3cc(C)n(Cc4ccco4)c3C)c2n1	.	13µM*	.	?	73%	4%
COc1cccc(-n2c(SCC(=O)Nc3nnc(C)s3)nc3c([nH]c4ccccc43)c2=O)c1	.	.	.	.	.	4%
O=C(C[n+]1cc(-c2ccc(F)cc2)n2c1CCC2)N1c2ccccc2Sc2ccccc21	?	13µM*	0%	?	45%	?
NCCNC(=O)c1ccc(Cl)cn1	.	-11%	.	-14%	.	.
COc1ccc(CCn2nnnc2C(CC(C)C)N2CCC(C(N)=O)CC2)cc1OC (stereo unspecified)	-5%	12%	8%	12µM*	-6%	-20%
COc1ccc(-c2oc3cc(OC)c(O)c(OC)c3c(=O)c2OC)cc1O	-26%	?	8.9µM*	10µM*	10%	7%
CC(C)Cn1c(N)c(C(=O)COC(=O)Cc2cccc(C(F)(F)F)c2)c(=O)n(C)c1=O	-4%	9.3µM*	1%[8.37 µM]	?	113%	2%
CC(=O)C1=C(c2ccccc2)NC(=O)NC1c1ccccc1 (stereo unspecified)	0%	17%	14%	?	-19%	?
Cc1ccc(N(CC(O)Cn2c3ccccc3c3ccccc32)S(C)(=O)=O)cc1 (stereo unspecified)	-2%	.	-1%	?	73%	-3%
Cc1ccc(C(=O)NC2CCCC2)s1	-16%	28%	5%	157%	-11%	5%
O=C(N/N=C/c1ccccn1)c1ccccc1	90%	?	8%	18%	-10%	-8%
CCOC(=O)c1c(NC(=O)C(C)Sc2cccc[n+]2[O-])sc2c1CCN(Cc1ccccc1)C2 (stereo unspecified)	-4%	9.3µM*	-15%	5.2µM*	118%	-12%
Cc1cn(C)c(CC(=O)Nc2ccc(F)cc2Cl)c1C(=O)O	.	.	.	.	.	-6%
Cc1ccc(N(C(=O)Cn2nnc(-c3ccc(F)cc3)n2)C(C(=O)NC(C)(C)C)c2ccncc2)cc1 (stereo unspecified)	19%	4.7µM*	?	-4%	12%	2%
Cc1cc(-c2nn(-c3ccccc3F)cc2CN2CCC(O)CC2)c(C)s1	9%	?	-3%	?	5%	-14%
COc1ccc(NC(=S)NC2CC3CCC2C3)c(OC)c1 (stereo unspecified)	11%	?	-7%	?	-24%	-7%
CCC1CCCCN1CCCNC(=O)c1sc2nc(C)cc(C)c2c1-n1cccc1 (stereo unspecified)	.	.	.	.	.	22%
O=C(COC(=O)c1ccc(NS(=O)(=O)c2cccs2)cc1O)Nc1nc2ccccc2s1	-7%	46%	-10%	8%	1.6µM*	1%

Screening results deposited in PubChem by National Center for Advancing Translational Sciences (NCATS).
